Consider three molecules from PubChem BioAssay (EPA / NIEHS).

The AC50 is the midpoint of the concentration-response curve, whichever way the signal moves.

Records with an inconclusive call do not appear. The source made the active and inactive calls. The calls were made as follows, unless noted: active = hit-call score of the fitted dose curve at least 0.9, where 1 is the maximum; inconclusive = response in the unintended direction; inactive = score below 0.9.

The subject of experiment [1] is Brachyury (BRA) Protein Expression, Deisenroth Lab, TBXT (gene 6862). The experiment can be described thus: CCTE_Deisenroth_DEVTOX-GLR_legacy_Bra: (Legacy) CCTE's DevTox GLR-Endo Assay Evaluation of Brachyury (BRA) Protein Expression, Deisenroth Lab (AID 2284329; active = hit-call score of the fitted dose curve at least 0.9, where 1 is the maximum; inactive = score below 0.9). The essentials: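 Percent Bra-positive cells, scored by high-content imaging against a threshold of 5x BMAD over the undifferentiated control median, with the 0.2% DMSO median subtracted. RUES2-GLR cultures were dosed twice at 24 h intervals across a 48 h differentiation, at 1 nM–200 uM in ten steps, with n=4 replicates.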

Experiment [2] is described as follows: CCTE_Deisenroth_DEVTOX-GLR_legacy_CellCount: (Legacy) Viability Assessment in CCTE's DevTox GLR-Endo Assay, Deisenroth Lab (AID 2284331; active = hit-call score of the fitted dose curve at least 0.9, where 1 is the maximum; inactive = score below 0.9). Particulars: actives raise or lower the signal. The method, boiled down:
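Viability is taken from imaged nuclei counts in fixed RUES2-GLR cultures after 48 h of differentiation under two 24 h-spaced chemical exposures, 10 concentrations from 1 nM to 200 uM, gain or loss versus DMSO baseline.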

The test system of experiment [3] is SRY-box transcription factor 17 (SOX17) Protein Expression, Deisenroth Lab, SOX17 (gene 64321). The experiment can be described thus: CCTE_Deisenroth_DEVTOX-GLR_legacy_Sox17: (Legacy) CCTE's DevTox GLR-Endo Assay Evaluation of SRY-box transcription factor 17 (SOX17) Protein Expression, Deisenroth Lab (AID 2284341; active = hit-call score of the fitted dose curve at least 0.9, where 1 is the maximum; inactive = score below 0.9). Particulars: actives raise or lower the signal. The essentials:
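Endoderm-differentiation readout in RUES2-GLR human pluripotent cells at 48 h, concentrations spanning 1 nM - 200 uM. Sox17-positive cells divided by total cell count; gain or loss relative to DMSO solvent control, n=4 experimental replicates.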

A short description of experiment [4]: VALA_TUBIPS_Antagonist_CellCount: Viability Assessment in the VALA Sciences human iPS-derived Endothelial Tubule Formation (TUBIPS) Antagonism Assay (AID 2284335).
Experiment [5] can be described thus: VALA_TUBHUV_Agonist_TubuleLength: VALA Sciences human Umbilical Vein Endothelial Tubule Formation (TUBHUV) Agonism Assay (AID 2284337). The essentials: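 Tubule length quantified by CD31 immunofluorescence imaging after fixation. HUVEC-HDF co-cultures (1:3) pre-grown 3 days with 10 ng/ml VEGF, then dosed 3 days in VEGF medium; 0.1 % DMSO vehicle baseline.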
Experiment [6] in a line: VALA_TUBIPS_Agonist_CellCount: Viability Assessment in the VALA Sciences human iPS-derived Endothelial Tubule Formation (TUBIPS) Agonism Assay (AID 2284338).
The nature of experiment [7]: VALA_MIGHUV1_ScratchOnly_WoundArea: VALA Sciences human Umbilical Vein Endothelial Cell Migration (MIGHUV) Assay, Area of Scratch Wound Inhibited Recovery (AID 2284336). The method, boiled down:
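Wound area remaining after 24 h recovery imaged by Hoechst nuclear fluorescence in scratched HUVEC cultures, chemicals added within 30 min of scratching across a 6-point series. Gain of signal fitted against 0.1% DMSO; cytochalasin D positive control.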

As for `COC(=O)c1ccccc1C(=O)OC`, the call in experiment [1], in experiment [2] and in experiment [3] was inactive.

Take `CC(C)(C)c1ccc(CSc2cnn(C(C)(C)C)c(=O)c2Cl)cc1`: in experiment [4], the outcome was inactive. The AC50 was 7.59 µM (active) in experiment [5] and 50 µM (active) in experiment [6].

As for `N#Cc1nn(-c2c(Cl)cc(C(F)(F)F)cc2Cl)c(N)c1S(=O)C(F)(F)F` (centres undefined), the outcome in experiment [7], in experiment [5] and in experiment [6] was inactive.
